KB-3-1 cytotox – KB-3-1 parental cell cytotoxicity. Potency, µM (highest dose often 46.1 µM), most hits filed as cytotoxic. hit rate 1.4% among 400,000. KB-3-1 viability, CellTiter-Glo ATP luminescence, 72 h; also: potency is read from the fitted curve at half-maximal effect; % is scaled to controls: 0 for no effect and ±100 for the full control effect; nearly all actives have a fitted effect of over 60% in size
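Viability of parental KB-3-1 cells, measured by CellTiter-Glo luminescence, followed a 72 h incubation at 37 °C with pinned compounds in phenol-red-free DMEM containing 10% FBS.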
Giardia kill – kills Giardia lamblia. AID 540267. activity change, % at 7.66 µM, hits read low. Giardia lamblia trophozoite viability. hit rate 0.15% among 340,000; in the data active = activity change below about -80%; inconclusive = between about -30% and that limit;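 also: parasites exposed to compound for two days anaerobically before the ATP read; % is scaled to controls: 0 for no effect and ±100 for the full control effect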
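Giardia lamblia trophozoites (100 cells/well) were incubated with compounds for 48 h at 37 deg C under anaerobic conditions. Viability was read as ATP content by one-step luminescence after 15-30 min at room temperature.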
MCF10A rereplic – DNA re-replication induction in MCF 10a cells; MCF 10A DNA re-replication, Hoechst nuclear intensity, 48 h; Potency, µM (highest dose often 46.1 µM), without a hit: top-dose activity, positive = re-replication, most hits filed as activators; hit rate 2.9% among 350,000; also: potency is read from the fitted curve at half-maximal effect; % of control where 0% means no effect; nearly all actives have a fitted effect of over 50% in size
KB-V1 MDR tox – KB-V1 MDR subline cytotoxicity. KB-V1 MDR cells viability, CellTiter-Glo, 72 h. hit rate 3.4% among 400,000. Potency, µM (highest dose often 46.1 µM), actives largely listed as cytotoxic. AID 1347076; also: potency is read from the fitted curve at half-maximal effect; % is scaled to controls: 0 for no effect and ±100 for the full control effect; nearly all actives have a fitted effect of over 60% in size
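Drug-selected KB-V1 cells, grown in DMEM lacking phenol red with 10% FBS, receive compound titrations; after three days at 37 degrees C, surviving cell ATP is quantified by CellTiter-Glo luminescence and responses normalized and curve-fitted.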
S-ASM inh – blocks human secretory acid sphingomyelinase. placental ASM, HMU-PC fluorogenic substrate, 60 min. Potency, µM (series often up to 57.5 µM), for inactives: at the top dose activity change, negative = inhibition, hits mostly inhibitors. hit rate 0.006% among 340,000. AID 504937; also: potency is read from the fitted curve at half-maximal effect
Target sequence (P17405 47-631 limits assumed): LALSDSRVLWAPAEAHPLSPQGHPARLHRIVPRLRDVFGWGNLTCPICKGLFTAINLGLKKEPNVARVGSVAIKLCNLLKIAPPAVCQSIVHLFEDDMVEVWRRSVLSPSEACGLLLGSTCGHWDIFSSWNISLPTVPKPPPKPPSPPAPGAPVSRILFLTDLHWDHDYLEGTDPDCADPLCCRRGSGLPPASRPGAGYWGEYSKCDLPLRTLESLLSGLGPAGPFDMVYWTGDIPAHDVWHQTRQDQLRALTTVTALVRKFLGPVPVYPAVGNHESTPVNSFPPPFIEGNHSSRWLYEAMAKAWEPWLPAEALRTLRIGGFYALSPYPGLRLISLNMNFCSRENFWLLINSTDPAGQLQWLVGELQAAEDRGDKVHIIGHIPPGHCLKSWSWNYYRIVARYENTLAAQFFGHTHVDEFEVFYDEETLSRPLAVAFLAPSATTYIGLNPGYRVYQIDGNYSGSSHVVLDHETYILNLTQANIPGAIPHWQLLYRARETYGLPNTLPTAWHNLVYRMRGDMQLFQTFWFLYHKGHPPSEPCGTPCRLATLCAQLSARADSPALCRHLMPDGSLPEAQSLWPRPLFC
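qHTS format. ASM enzyme prepared from human placenta hydrolyses the fluorogenic substrate HMU-PC0 (9 uM final) over 60 min at 37 °C after a 10 min compound preincubation.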
SW480 rereplic – DNA re-replication induction in SW480 cells. hit rate 1.8% among 340,000. SW480 DNA re-replication, Hoechst DNA content imaging, 48 h. Potency, µM (doses to about 46.1 µM), for inactives: at the top dose re-replication activation, hits mostly activators; also: potency is read from the fitted curve at half-maximal effect; % of control where 0% means no effect; nearly all actives have a fitted effect of over 55% in size
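Treated cells incubate 48 hr (37 C, 5% CO2), are stained 40 min with Hoechst, and nuclear fluorescence is enumerated; a rise in nuclei with high DNA signal marks re-replication.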
Numbers without * were called inactive; i = inactive; ? = inconclusive; . = not tested or not shown. Rows were chosen to be rich in hits. Some 6.9% of all compounds tested hit in one or more screens of this group. Unless noted, calls follow the shape of the dose curve; as a rule, active = well fitted curve in the direction sought with a large enough effect; inconclusive = small, poorly fitted or top-dose-only effect, or another doubt; inactive = no such curve, though single readings can be large; an effect the other way counts as inactive or inconclusive.

SMILES | KB-3-1 cytotox | Giardia kill | MCF10A rereplic | KB-V1 MDR tox | S-ASM inh | SW480 rereplic
CC1=C(C(=O)OC2CCCC2)C(c2c(F)cccc2Cl)CC(=O)N1 (configuration not stated) | i | . | . | ? | . | .
COC(=O)c1ccc(COc2ccccc2/C=N/O)o1 | i | -6 | -24% | i | 0% | 1.8µM*
Cc1ccnc(NC(=O)c2ccccc2NC(=O)C(C)(C)C)c1 | ? | -16 | 16µM* | 10µM* | -2% | 16µM*
CC1(C)CCCN(Cc2c(O)ccc3c(=O)c(-c4nc5ccccc5s4)c(N)oc23)C1 | ? | -19 | 23µM* | ? | -2% | -9%
N#Cc1c(NC(=O)CSc2nnc(-c3ccncc3)n2CC2CCCO2)sc2c1CCCC2 (configuration not stated) | i | -9 | -1% | i | -1% | 0%
CCc1ccc2[nH]cc(S(=O)(=O)c3ccc(C(C)C)cc3)c(=O)c2c1 | ? | . | . | i | . | .
Cc1ccc(NC(=O)C(Cc2ccccc2)NC(=O)OCc2ccccc2)cc1C (configuration not stated) | i | -2 | 0% | 5.8µM* | 1% | 26%
Cc1ccc(/C=C2\CCC3=C2OC(N)=C(C#N)C3c2ccc(C)cc2)cc1 (configuration not stated) | i | 6 | 2.9µM* | i | i | 11µM*
CCOC(=O)c1ccc(NC(=O)c2ccc3c(c2)c(C)c(C)n3Cc2ccc(F)cc2)cc1 | i | . | . | i | . | .
CCOC(=O)c1ccc(N2C(=O)c3[nH]nc(-c4ccccc4)c3C2c2ccc(CC)cc2)cc1 (configuration not stated) | ? | . | . | 23µM* | . | .
COc1ccc(CNC(=O)C2Cc3c(-c4ccc5c(c4)OCO5)ccnc3O2)cc1OC (configuration not stated) | 21µM* | . | . | 9.2µM* | . | .
Cn1c(/N=C/c2ccc3c(c2)OCO3)nc2ccccc21 | i | -1 | -3% | i | 2% | -2%
CC(C)CN(C(=O)CN(C)S(=O)(=O)c1ccc(Cl)cc1)C1CCS(=O)(=O)C1 (configuration not stated) | i | 8 | 1% | i | 4% | 2%
COc1ccc(C)cc1NS(=O)(=O)c1ccc2oc(=O)c3ncn(C)c3c2c1 | i | . | . | ? | . | .
O=C1CCC(/C=C/c2ccccc2)=NN1 | ? | -13 | 0% | 5.2µM* | -3% | -31%
CCOc1cnn(-c2ccccc2)c(=O)c1Cl | i | 4 | 26µM* | i | 3% | 6%
Cc1c(/C=N/NC(=O)c2ccc(O)cc2)c2ccccn2c1C(=O)c1ccc(F)cc1 | ? | -15 | 29% | 18µM* | 3% | -10%
COCc1cc(C)nc(OCC(=O)N/N=C/c2ccc(O)cc2)c1C#N | i | -11 | -1% | i | . | 18µM*
O=C(NCCc1nc2ccccc2n1CCCOc1ccccc1Cl)C1CCCCC1 | i | -12 | . | i | . | .
COc1ccc([C@H]2CC(=O)C=C(c3ccc(Cl)cc3C)C2)cc1 | ? | ? | 18µM* | ? | -7% | ?
CCCNC(=O)c1c(N)n(-c2ccc3c(c2)OCO3)c2nc3ccccc3nc12 | ? | 2 | 17% | i | i | ?
O=C(NCCc1ccc(F)cc1)C(=O)NCC1CCCN1S(=O)(=O)c1ccccc1 (configuration not stated) | 18µM* | -3 | ? | 5.8µM* | -1% | ?
CCCc1nc(Nc2nc3ccccc3o2)nc(C)c1C(=O)OCC | i | -1 | 3% | 3.7µM* | 1% | 1%
COC(=O)c1c(NC(=O)CCCOc2cccc(C)c2)sc2c1C(C(=O)OC)CC2 (configuration not stated) | . | 8 | . | . | . | .
Cc1ccc(S(=O)(=O)ON2C(=O)c3ccccc3C2=O)c(C)c1 | i | 1 | 13µM* | i | 2% | ?
SMILES | KB-3-1 cytotox | Giardia kill | MCF10A rereplic | KB-V1 MDR tox | S-ASM inh | SW480 rereplic
COC(=O)N/N=C/c1c(C)c(C(=O)c2ccc(F)cc2)n2ccccc12 | i | -8 | ? | 23µM* | -2% | -28%
CC(=O)COc1ccc2cc(-c3ccccc3)c(=O)oc2c1 | i | -6 | 2% | i | i | 27%
CC(=O)c1c(CSc2ccccc2)oc2ccc(O)c(CN(C)C)c12 | i | -3 | ? | i | -3% | 13µM*
Cn1cc(C(=O)N/N=C/C(Br)=C/c2ccccc2)ccc1=O | ? | 9 | 26µM* | i | -5% | ?
CCN1C(=O)C(=Cc2cccc(OC)c2Oc2ccc([N+](=O)[O-])cc2[N+](=O)[O-])SC1=S | 23µM* | 8 | ? | ? | 4% | 4.6µM*
CN(C)CCNc1cc(N2CCN(C)CC2)ncn1 | i | . | . | i | . | .
CCN1CCN(C(c2ccc(F)cc2)c2nnnn2Cc2cccs2)CC1 (configuration not stated) | i | 11 | 23µM* | i | 0% | ?
CC(Oc1ccc(Cl)cc1Cl)c1nc(-c2ccc(NC(=O)c3ccco3)cc2)no1 (configuration not stated) | i | 16 | 25% | 5.8µM* | ? | -2%
O=C(N/N=C/c1ccccn1)c1sc2ccccc2c1Cl | ? | 9 | ? | i | -2% | ?
O=C(NCC(c1ccco1)N1CCCCC1)c1cccc(NS(=O)(=O)c2ccc(Br)cc2)c1 (configuration not stated) | i | 0 | 18µM* | ? | -1% | 4%
CCOc1ccccc1N1CCN(C(=O)CSc2ccc3c(c2)OCCO3)CC1 | i | 12 | 22% | 12µM* | 5% | -9%
Cc1ccc(S(=O)(=O)Nc2ccccc2C(=O)Nc2nc(-c3ccc(F)cc3)cs2)cc1 | 12µM* | -20 | 5.8µM* | 2.6µM* | 163% | ?
CCc1nnc(NC(=O)c2ccc(S(C)(=O)=O)cc2)s1 | i | -11 | ? | i | 2% | ?
CCCCCCCCCCCCCCCC[N+](C)(C)Cc1ccccc1 | . | . | 13µM* | . | . | ?
Cc1ccc(/C=C2/CNC/C(=C/c3ccc(C)cc3)C2=O)cc1 | 3.3µM* | -9 | ? | 4.1µM* | -3% | 4.6µM*
COc1ccccc1OCC(=O)NC1CCCCCCC1 | ? | -13 | 28% | 21µM* | -3% | 3%
COc1ccc(N2CCN(CC(=O)Nc3cccc(S(=O)(=O)N4CCOCC4)c3)CC2)cc1 | ? | 30 | 12% | 10µM* | 0% | -3%
CN(C)S(=O)(=O)c1ccc(Cl)c(NC(=O)CN2CCN(Cc3ccc4c(c3)OCO4)CC2)c1 | ? | 6 | ? | 15µM* | 1% | 4%
CCOc1ccc(C2C(C(=O)Nc3ccccc3)=C(C)Nc3nc(-c4ccccc4Cl)nn32)cc1OC (configuration not stated) | i | . | . | i | . | .
Cc1ccc(CNC(=O)c2cc(=O)c3cc(C)cc(C)c3o2)cc1 | i | . | . | i | . | .
